A number with no mark means an inactive call. Active and inactive are the calls of the source. Cut-off read from the data, not from the text of the source, unless noted: active = inhibition above about 28%; inactive = the rest.
Tests used:
[1] = StAR promoter reporter inhibitors, counter-screen for LRH-1 inverse agonist project, cell-based, luminescence, high throughput (AID 651611); settings: StAR promoter luciferase reporter counterscreen, at 3.6 µM, hits give high values
[2] = biological target: Nuclear receptor subfamily 5 group A member 2 (Homo sapiens) (UniProt O00482); assay: NR5A2 activity suppression in reporter cells – cell-based, luminescence, confirmation (AID 651613; in the data active = inhibition above about 42%;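 note: HEK293T cells co-transfected with LRH-1 and StAR promoter luciferase reporter; 0% = vehicle wells and 100% = parental cells lacking receptor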); settings: cell-based LRH-1 luciferase reporter, inverse agonism; at 3.6 µM; hits give high values
Sequence of Nuclear receptor subfamily 5 group A member 2 (Homo sapiens) (O00482 whole entry, looked up): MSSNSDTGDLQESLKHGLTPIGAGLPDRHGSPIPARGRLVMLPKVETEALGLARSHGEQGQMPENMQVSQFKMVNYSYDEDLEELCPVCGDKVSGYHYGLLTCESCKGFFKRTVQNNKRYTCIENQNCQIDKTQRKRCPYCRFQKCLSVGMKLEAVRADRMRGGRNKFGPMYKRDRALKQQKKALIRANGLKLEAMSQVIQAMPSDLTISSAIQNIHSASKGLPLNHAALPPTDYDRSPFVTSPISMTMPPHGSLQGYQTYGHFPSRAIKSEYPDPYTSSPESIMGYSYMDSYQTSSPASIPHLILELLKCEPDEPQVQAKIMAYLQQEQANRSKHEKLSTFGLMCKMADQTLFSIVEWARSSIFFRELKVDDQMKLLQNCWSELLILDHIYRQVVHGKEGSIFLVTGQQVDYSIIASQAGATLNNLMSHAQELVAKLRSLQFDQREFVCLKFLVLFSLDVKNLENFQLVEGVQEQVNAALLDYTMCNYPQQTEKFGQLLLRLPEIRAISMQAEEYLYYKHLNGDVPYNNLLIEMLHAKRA

[3] = biological target: Steroidogenic factor 1 (Homo sapiens) (UniProt Q13285); assay: inverse agonism at SF1 nuclear receptor – cell-based, luminescence, high throughput, counter-screen for LRH-1 inverse agonist project (AID 651614; in the data active = inhibition above about 44%;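 note: cells cotransfected with StAR promoter reporter and SF1 expression vector; 0% = vehicle on cells with receptor and 100% = vehicle on cells lacking receptor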); settings: cell-based SF1 luciferase reporter, at 3.6 µM, hits give high values
Sequence of Steroidogenic factor 1 (Homo sapiens) (Q13285 whole entry, looked up, the tested form may be a part): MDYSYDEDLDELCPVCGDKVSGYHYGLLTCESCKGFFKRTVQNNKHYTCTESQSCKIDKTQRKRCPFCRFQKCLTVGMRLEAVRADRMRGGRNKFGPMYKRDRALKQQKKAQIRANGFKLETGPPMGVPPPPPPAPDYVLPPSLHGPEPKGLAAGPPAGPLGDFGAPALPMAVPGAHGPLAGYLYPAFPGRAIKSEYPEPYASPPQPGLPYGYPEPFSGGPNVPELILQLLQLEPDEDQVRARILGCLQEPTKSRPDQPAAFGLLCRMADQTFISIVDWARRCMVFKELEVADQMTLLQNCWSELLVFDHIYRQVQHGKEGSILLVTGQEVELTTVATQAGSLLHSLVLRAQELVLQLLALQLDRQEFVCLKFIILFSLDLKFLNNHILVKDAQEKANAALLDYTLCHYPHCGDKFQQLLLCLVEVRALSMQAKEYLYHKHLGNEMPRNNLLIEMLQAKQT

[4] = compounds suppressing VP16-driven luciferase signal – cell-based, luminescence, high throughput, counter-screen for LRH-1 inverse agonist project (AID 651615; in the data active = inhibition above about 33%); settings: Gal4-VP16 luciferase reporter cells, at 3.6 µM, hits give high values
[5] = tested on: transactivating tegument protein VP16 (Human herpesvirus 1); assay: compounds suppressing VP16-driven luciferase signal – cell-based, luminescence, single concentration, counter-screen for SRC2 inhibitor project (AID 652007; in the data active = inhibition above about 36%); settings: cell-based VP16 transactivation luciferase reporter, at 8.9 µM, hits give high values
[6] = biological target: Nuclear receptor coactivator 2 (Homo sapiens) (UniProt Q15596); assay: inhibition of GAL4-SRC2 driven luciferase expression – cell-based, luminescence, HEK293, triplicate, confirmation (AID 652008;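 active = mean inhibition above 46.5%, the solvent-only control mean plus 3 SD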;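 note: 0% = DMSO-treated cells and 100% = Gossypol at 36 µM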); settings: HEK293 GAL4-SRC2 luciferase reporter, at 8.9 µM, hits give high values
Sequence of Nuclear receptor coactivator 2 (Homo sapiens) (Q15596 whole entry, looked up, the tested form may be a part): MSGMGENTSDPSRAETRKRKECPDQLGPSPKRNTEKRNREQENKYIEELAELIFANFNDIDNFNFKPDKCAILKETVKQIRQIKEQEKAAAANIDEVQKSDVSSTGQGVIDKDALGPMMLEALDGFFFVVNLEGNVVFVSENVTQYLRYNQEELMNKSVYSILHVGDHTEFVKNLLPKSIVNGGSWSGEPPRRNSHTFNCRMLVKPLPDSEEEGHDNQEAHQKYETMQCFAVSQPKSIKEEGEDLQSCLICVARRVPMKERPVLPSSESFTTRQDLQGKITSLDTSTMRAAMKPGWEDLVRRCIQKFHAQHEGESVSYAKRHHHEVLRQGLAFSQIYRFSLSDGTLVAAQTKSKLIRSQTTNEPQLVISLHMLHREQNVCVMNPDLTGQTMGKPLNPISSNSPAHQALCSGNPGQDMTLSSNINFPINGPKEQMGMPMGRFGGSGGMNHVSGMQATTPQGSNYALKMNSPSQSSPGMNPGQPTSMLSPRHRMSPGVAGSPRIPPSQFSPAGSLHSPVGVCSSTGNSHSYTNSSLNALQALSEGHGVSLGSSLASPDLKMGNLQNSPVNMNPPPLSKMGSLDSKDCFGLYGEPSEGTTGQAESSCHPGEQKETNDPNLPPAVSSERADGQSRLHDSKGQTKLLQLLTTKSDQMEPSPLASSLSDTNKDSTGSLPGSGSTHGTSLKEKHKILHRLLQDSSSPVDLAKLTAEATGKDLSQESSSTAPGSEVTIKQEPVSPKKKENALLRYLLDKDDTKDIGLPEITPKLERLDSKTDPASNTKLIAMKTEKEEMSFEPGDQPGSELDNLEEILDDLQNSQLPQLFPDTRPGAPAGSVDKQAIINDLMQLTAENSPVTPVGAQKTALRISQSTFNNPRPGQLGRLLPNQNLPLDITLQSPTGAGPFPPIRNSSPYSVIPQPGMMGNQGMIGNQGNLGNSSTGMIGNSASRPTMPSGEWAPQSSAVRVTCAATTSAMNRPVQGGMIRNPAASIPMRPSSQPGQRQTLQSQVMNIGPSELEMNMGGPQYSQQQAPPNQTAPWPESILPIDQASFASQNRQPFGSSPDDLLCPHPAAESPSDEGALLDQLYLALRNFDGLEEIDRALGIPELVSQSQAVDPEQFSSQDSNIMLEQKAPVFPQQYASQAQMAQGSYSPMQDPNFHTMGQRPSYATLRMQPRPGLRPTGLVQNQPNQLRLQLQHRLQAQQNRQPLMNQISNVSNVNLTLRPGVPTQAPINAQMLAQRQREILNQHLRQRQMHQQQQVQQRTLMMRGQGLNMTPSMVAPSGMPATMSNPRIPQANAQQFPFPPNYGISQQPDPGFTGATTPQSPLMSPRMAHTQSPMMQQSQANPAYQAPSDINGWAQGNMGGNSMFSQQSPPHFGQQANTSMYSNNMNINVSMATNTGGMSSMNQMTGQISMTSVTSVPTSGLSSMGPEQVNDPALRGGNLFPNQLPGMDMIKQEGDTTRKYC

| SMILES | inhibition [1] | inhibition [2] | inhibition [3] | inhibition [4] | inhibition [5] | inhibition [6] |
| --- | --- | --- | --- | --- | --- | --- |
| COc1ccc(O)c(/C=N/Nc2nc(Nc3ccccc3)nc(-n3nc(C)cc3C)n2)c1 | 21.3% | -28.7% | -41.8% | -35.4% | – | – |
| COc1cc(/C=C2/SC(=Nc3ccc(O)cc3)NC2=O)ccc1O | 38.7% (active) | 48.5% (active) | 43.5% (active) | -31.2% | – | – |
| O=C(Nc1ccc(Oc2ccccc2)cc1)c1csc([C@H]2C[C@H](O)[C@@H](CO)O2)n1 | 27.6% | 56.6% (active) | 61.1% (active) | 54.4% (active) | – | – |
| CS(=O)(=O)N1CCc2cc(-c3csc(NC(=O)Cc4cccs4)n3)ccc21 | 12.6% | 53.8% (active) | 39.9% | 42.8% (active) | – | – |
| CC(=O)c1ccc2c(c1)C1C=CCC1C(c1cc3c(cc1Br)OCO3)N2 (centres undefined) | 45.6% (active) | 50.3% (active) | 46.1% (active) | 16.9% | – | – |
| Cc1ccc(-c2nc3ncccc3o2)cc1NC(=O)c1ccc([N+](=O)[O-])o1 | 24.2% | 57.8% (active) | 69.4% (active) | -15.3% | – | – |
| COc1ccc(OC)c(C2C3=C(COC3=O)Nc3cc4c(cc32)OCO4)c1 (centres undefined) | 57.4% (active) | 27.6% | 41.7% | 27.9% | – | – |
| CCc1ccccc1NC(=O)CSc1nnc([C@@H]2CCCN2C(=O)OC(C)(C)C)o1 | 16.4% | 50.5% (active) | 59% (active) | -8.78% | – | – |
| C/C(=N\NC(N)=S)c1ccncc1 | 6.9% | 54.2% (active) | 49% (active) | 3.01% | – | – |
| O=NN(CCc1ccncc1)c1ccc(OCc2ccccc2)cc1 | 3.58% | 73.2% (active) | 66.6% (active) | 50.5% (active) | – | – |
| Cc1c(Cl)cccc1NC(=O)CNc1ccccc1F | -3.5% | 58.7% (active) | 40.6% | -6.92% | – | – |
| Cn1cccc1C(=O)OCC(=O)NCCCc1ccccc1 | 3.25% | 54% (active) | 44.4% (active) | -22% | – | – |
| CC(C)(C)C(=O)Nc1cc2nn(-c3ccccc3)nc2cc1Cl | 48.3% (active) | 19.3% | 43.6% (active) | 50.1% (active) | 88.2% (active) | 90.3% (active) |
| O=C(C(Cl)c1ccccc1)N1CCCC1 (centres undefined) | 7.29% | 51.5% (active) | 44.9% (active) | -16.8% | – | – |
| O=C(CSc1ncccc1C(=O)O)Nc1ccc2c(c1)OCCO2 | 4.26% | 11.1% | 16.6% | 0.17% | -2.25% | -11.1% |
| COc1ccc(-c2cc(-c3nc4ccccn4c3NCc3ccccc3)ccc2OC)cc1 | 95.2% (active) | 109% (active) | 97.3% (active) | 98.7% (active) | 96.8% (active) | 98.3% (active) |
| CN(C)CCC(=O)N1C/C(=C/c2ccccc2)C(=O)/C(=C\c2ccccc2)C1 | 61.4% (active) | 84% (active) | 86.6% (active) | 77.2% (active) | 86.8% (active) | 55.3% (active) |
| Cc1ccnc2c1ccc1cccnc12 | 82.7% (active) | 108% (active) | 67.4% (active) | 65.5% (active) | -9.35% | 29% |
| CC(C)(C)c1ccc(Oc2ccc(NC(=O)C3CC=CCC3C(=O)O)cc2)cc1 (centres undefined) | 1.67% | 6.39% | 0.96% | 5.54% | 8.31% | 19.9% |
| c1ccc2c(c1)CCN(c1ncnc3c1[nH]c1ccccc13)C2 | 25.5% | 68.5% (active) | 69.5% (active) | 58.2% (active) | 25.4% | 40.2% |
| Cn1cnc([N+](=O)[O-])c1Oc1ccc2ccccc2c1 | 38.9% (active) | 55.3% (active) | 54.8% (active) | 10.8% | 11.9% | 19.6% |
| O=C1/C(=C\c2ccccc2)CN(C(=O)CCN2CCCCC2)C/C1=C/c1ccccc1 | 56.7% (active) | 84.7% (active) | 84.8% (active) | 73.7% (active) | 85.7% (active) | -4.61% |
| O=C(CCCc1ccccc1)c1ccc2c(c1)OCCO2 | 62.5% (active) | 7.99% | 55.9% (active) | 26.2% | 54.7% (active) | 73.9% (active) |

| SMILES | inhibition [1] | inhibition [2] | inhibition [3] | inhibition [4] | inhibition [5] | inhibition [6] |
| --- | --- | --- | --- | --- | --- | --- |
| O=C(CCl)Nc1cc2[nH]c(=O)[nH]c2cc1Br | 71.3% (active) | 78.6% (active) | 79.1% (active) | 2.89% | 76.5% (active) | 74.7% (active) |
| Cc1ccc(-c2nc(NC(=O)c3nn(C)cc3[N+](=O)[O-])sc2C)cc1 | 18.9% | 21.2% | 32.2% | -0.37% | 35.3% | 50.5% (active) |
| Cc1ccc(NC(=O)C2=C(c3ccccc3)S(=O)(=O)CCS2(=O)=O)cc1 | 11% | -4.23% | 30.3% | 48.5% (active) | 92.8% (active) | 96.9% (active) |
| CC1=C(CO)C(=O)OC([C@@H](C)C2CC[C@H]3C4C[C@H]5O[C@]56[C@@H](O)C=CC(=O)[C@]6(C)C4CC[C@]23C)C1 (some centres undefined) | 67.7% (active) | 66.2% (active) | 79.8% (active) | 79.6% (active) | 53.8% (active) | 41.6% |
| CCCCCCCCCC[n+]1cccc2c3ccccc3ccc21 | 83.3% (active) | 110% (active) | 96.1% (active) | 95.9% (active) | 48.9% (active) | 58.6% (active) |
| COc1ccc(CCNc2ncnc3sc(C)cc23)cc1OC | 35.5% (active) | 90.1% (active) | 57.7% (active) | 57.9% (active) | 16.6% | 25.8% |
| Cc1cccc(/C=C(\c2nc3ccccc3[nH]2)S(=O)(=O)c2ccccc2)c1 | 43.2% (active) | 35.1% | 48.8% (active) | 54.1% (active) | 10.3% | 50.5% (active) |
| Brc1ccc2ncnc(NCc3ccccc3)c2c1 | 30.5% (active) | 72.4% (active) | 59.9% (active) | 80.8% (active) | 21.7% | 54.5% (active) |
| CCN(Cc1ccc(OC)c(F)c1)C(=O)CCl | 31.7% (active) | 78.7% (active) | 73.3% (active) | 21.3% | 31.8% | 49.5% (active) |
| COc1ccc(-c2noc(CCCC(=O)NC3CCCC3)n2)cc1 | 15.1% | 59.7% (active) | 60.5% (active) | 34.5% (active) | 48.8% (active) | 53.7% (active) |
| O=C(NCCc1c[nH]c2ccccc12)c1ccc([N+](=O)[O-])o1 | 15.7% | 62.6% (active) | 59.7% (active) | 21.7% | 2.92% | 15.3% |
| O=C(CCl)N(c1ccccc1)c1c[nH]c2ccccc12 | 62.4% (active) | 55.8% (active) | 38.5% | 18.8% | 21.6% | 17.9% |
| CC(=O)NC(c1cccc([N+](=O)[O-])c1)c1ccc2cccnc2c1O (centres undefined) | 85.6% (active) | 100% (active) | 91.2% (active) | 83.9% (active) | 0.91% | 31.1% |
| Cc1cc(C)n2c(Nc3ccc4c(c3)OCCO4)c(-c3cc4ccccc4o3)nc2n1 | -27.7% | -26.8% | -6.96% | 0.38% | -60.9% | -12.5% |
| CC1CCC/C=C/C(=O)c2c(O)cc(O)cc2CC(=O)O1 (centres undefined) | 8.63% | 35.8% | 12.9% | 29.1% | 19.4% | 33.2% |
| COc1cccc(C2=CC(=O)CC(C)(C)C2)n1 | 9.54% | 61.3% (active) | 58.1% (active) | 45.9% (active) | -6.05% | 32.9% |
| Cc1nnsc1C(=O)NC1CCCc2c1cnn2-c1ccc(C(C)(C)C)cc1 (centres undefined) | 29.2% (active) | 50.7% (active) | 63.2% (active) | 50.6% (active) | 13.8% | 31.2% |
| N#CC(=C1C=CC(=NO)C(Cl)=C1)c1ccccc1 | 26% | 41.8% (active) | 61.3% (active) | 22.2% | -5.64% | 20.3% |
| CCCCCc1c(CC)ncn1CCc1ccccc1OC | -2.24% | 23.2% | 25.2% | 31.8% (active) | 2.9% | 1.53% |
| COc1ccc(/C=C/c2nc3ccccc3c(=O)o2)cc1 | 38.6% (active) | -49.3% | 37.2% | -63% | 38.4% (active) | 84.3% (active) |
| COc1ccc(C)cc1NS(=O)(=O)c1ccc(-c2cnc(C3CC3)o2)cc1 | 41.5% (active) | 41.9% (active) | 58% (active) | 54.5% (active) | 6.98% | 34.7% |
| CC(=O)c1c(C)[nH]c(C(=O)COc2cc(C)ccc2C(C)C)c1C | 21.1% | 53.5% (active) | 71% (active) | 50.3% (active) | 17.3% | 43% |
